# Laboratory results: the supplement of paper PMC10849652
# About 7,900 targets were measured; listed, in parts, are those with a hit and a random draw of the rest. About 0.6% of all pairs of compound and target were hits. Values without a mark were called inactive.
# Experiments:
# Test in all cases: log2 fold change, soluble protein after heating vs DMSO (PISA); higher = thermal stabilisation; K562 cells, 10 uM, 30 min; active = over 0.2 and 3.5 SD of the protein, either way, in both replicates (recomputed)
# [1] = compound: CC1=C(C=C(C=C1)NC(=O)C2=CC(=CC=C2)C(C)(C)C#N)NC3=CC4=C(C=C3)N=CN(C4=O)C
# Procedure, shortened: (§1)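 Aliquots of K562 cells (2×10^6 cells/mL) treated with 10 μM compound for 30 min were heated for 3 min over 48°C-58°C. After pooling and extraction in PBS with 0.5% NP-40 at 4°C, soluble protein from a 21,000xg, 90 min spin was quantified by TMTpro 16plex LC-MS/MS with channel sums equalised. Thermal stability is expressed against control samples, from duplicates, as a log2 fold change.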
# [2] = compound: CC1=C(C=C(C=C1)NC(=O)C2=CC(=CC=C2)N(C)C)NC(=O)C3=CC=C(C=C3)O
# Procedure, shortened: as §1
# [3] = compound: CC1=CC=C(C=C1)SC2=C3C=C(SC3=CN=C2)C(=O)N
# Procedure, shortened: as §1
# [4] = compound: CC1=NC(=CC=C1)C2=C(N=C(N2)C(C)(C)C)C3=CC4=NC=CN=C4C=C3
# Procedure, shortened: as §1
# Nexturastat A = compound: CCCCN(Cc1ccc(C(=O)NO)cc1)C(=O)Nc1ccccc1 [Nexturastat A]
# Procedure, shortened: as §1
# vemurafenib = compound: CCCS(=O)(=O)Nc1ccc(F)c(C(=O)c2c[nH]c3ncc(-c4ccc(Cl)cc4)cc23)c1F [vemurafenib]
# Procedure, shortened: as §1
# [5] = compound: CCCS(=O)(=O)Nc1ccc(F)c(C(=O)c2c[nH]c3ncc(Cl)cc23)c1F
# Procedure, shortened: as §1
# [6] = compound: CCCc1cc(C)[nH]c(=O)c1CNC(=O)c1cc(-c2ccnc(N3CCN(C)CC3)c2)cc2c1cnn2C(C)C
# Procedure, shortened: as §1
# givinostat = compound: CCN(CC)Cc1ccc2cc(COC(=O)Nc3ccc(C(=O)NO)cc3)ccc2c1 [givinostat]
# Procedure, shortened: as §1
# barasertib = compound: CCN(CCCOc1ccc2c(Nc3cc(CC(=O)Nc4cccc(F)c4)[nH]n3)ncnc2c1)CCOP(=O)(O)O [barasertib]
# Procedure, shortened: as §1
# Sequence of UniProt Q9Y3X0 (Q9Y3X0 whole entry, looked up): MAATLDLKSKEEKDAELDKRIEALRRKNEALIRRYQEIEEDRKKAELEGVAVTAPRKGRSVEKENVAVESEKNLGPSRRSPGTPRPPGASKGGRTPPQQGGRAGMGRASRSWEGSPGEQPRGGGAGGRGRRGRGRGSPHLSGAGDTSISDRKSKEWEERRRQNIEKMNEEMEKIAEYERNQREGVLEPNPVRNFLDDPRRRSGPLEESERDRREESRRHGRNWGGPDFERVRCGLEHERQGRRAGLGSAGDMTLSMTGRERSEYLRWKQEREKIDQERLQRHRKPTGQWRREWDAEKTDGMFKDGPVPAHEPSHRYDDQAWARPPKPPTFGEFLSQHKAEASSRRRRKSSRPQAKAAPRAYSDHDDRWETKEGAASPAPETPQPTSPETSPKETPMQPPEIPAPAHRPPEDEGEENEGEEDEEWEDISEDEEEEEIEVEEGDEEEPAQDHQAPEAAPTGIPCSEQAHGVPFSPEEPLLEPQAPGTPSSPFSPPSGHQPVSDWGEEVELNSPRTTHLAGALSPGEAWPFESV
# Sequence of UniProt Q96GQ5 (Q96GQ5 whole entry, looked up): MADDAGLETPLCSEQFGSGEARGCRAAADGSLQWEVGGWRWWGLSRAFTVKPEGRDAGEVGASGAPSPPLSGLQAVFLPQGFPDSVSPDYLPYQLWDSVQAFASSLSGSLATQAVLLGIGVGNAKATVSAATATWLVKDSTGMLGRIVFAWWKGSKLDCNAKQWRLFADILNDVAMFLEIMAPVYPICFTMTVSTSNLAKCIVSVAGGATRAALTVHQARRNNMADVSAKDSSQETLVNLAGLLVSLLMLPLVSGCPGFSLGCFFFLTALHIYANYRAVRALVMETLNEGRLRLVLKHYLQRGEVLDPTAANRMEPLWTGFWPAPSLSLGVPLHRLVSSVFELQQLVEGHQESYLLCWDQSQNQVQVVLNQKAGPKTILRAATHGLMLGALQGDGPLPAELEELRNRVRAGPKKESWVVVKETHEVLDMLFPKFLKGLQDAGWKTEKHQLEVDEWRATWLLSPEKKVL
# Sequence of UniProt Q02224 (Q02224 whole entry, looked up): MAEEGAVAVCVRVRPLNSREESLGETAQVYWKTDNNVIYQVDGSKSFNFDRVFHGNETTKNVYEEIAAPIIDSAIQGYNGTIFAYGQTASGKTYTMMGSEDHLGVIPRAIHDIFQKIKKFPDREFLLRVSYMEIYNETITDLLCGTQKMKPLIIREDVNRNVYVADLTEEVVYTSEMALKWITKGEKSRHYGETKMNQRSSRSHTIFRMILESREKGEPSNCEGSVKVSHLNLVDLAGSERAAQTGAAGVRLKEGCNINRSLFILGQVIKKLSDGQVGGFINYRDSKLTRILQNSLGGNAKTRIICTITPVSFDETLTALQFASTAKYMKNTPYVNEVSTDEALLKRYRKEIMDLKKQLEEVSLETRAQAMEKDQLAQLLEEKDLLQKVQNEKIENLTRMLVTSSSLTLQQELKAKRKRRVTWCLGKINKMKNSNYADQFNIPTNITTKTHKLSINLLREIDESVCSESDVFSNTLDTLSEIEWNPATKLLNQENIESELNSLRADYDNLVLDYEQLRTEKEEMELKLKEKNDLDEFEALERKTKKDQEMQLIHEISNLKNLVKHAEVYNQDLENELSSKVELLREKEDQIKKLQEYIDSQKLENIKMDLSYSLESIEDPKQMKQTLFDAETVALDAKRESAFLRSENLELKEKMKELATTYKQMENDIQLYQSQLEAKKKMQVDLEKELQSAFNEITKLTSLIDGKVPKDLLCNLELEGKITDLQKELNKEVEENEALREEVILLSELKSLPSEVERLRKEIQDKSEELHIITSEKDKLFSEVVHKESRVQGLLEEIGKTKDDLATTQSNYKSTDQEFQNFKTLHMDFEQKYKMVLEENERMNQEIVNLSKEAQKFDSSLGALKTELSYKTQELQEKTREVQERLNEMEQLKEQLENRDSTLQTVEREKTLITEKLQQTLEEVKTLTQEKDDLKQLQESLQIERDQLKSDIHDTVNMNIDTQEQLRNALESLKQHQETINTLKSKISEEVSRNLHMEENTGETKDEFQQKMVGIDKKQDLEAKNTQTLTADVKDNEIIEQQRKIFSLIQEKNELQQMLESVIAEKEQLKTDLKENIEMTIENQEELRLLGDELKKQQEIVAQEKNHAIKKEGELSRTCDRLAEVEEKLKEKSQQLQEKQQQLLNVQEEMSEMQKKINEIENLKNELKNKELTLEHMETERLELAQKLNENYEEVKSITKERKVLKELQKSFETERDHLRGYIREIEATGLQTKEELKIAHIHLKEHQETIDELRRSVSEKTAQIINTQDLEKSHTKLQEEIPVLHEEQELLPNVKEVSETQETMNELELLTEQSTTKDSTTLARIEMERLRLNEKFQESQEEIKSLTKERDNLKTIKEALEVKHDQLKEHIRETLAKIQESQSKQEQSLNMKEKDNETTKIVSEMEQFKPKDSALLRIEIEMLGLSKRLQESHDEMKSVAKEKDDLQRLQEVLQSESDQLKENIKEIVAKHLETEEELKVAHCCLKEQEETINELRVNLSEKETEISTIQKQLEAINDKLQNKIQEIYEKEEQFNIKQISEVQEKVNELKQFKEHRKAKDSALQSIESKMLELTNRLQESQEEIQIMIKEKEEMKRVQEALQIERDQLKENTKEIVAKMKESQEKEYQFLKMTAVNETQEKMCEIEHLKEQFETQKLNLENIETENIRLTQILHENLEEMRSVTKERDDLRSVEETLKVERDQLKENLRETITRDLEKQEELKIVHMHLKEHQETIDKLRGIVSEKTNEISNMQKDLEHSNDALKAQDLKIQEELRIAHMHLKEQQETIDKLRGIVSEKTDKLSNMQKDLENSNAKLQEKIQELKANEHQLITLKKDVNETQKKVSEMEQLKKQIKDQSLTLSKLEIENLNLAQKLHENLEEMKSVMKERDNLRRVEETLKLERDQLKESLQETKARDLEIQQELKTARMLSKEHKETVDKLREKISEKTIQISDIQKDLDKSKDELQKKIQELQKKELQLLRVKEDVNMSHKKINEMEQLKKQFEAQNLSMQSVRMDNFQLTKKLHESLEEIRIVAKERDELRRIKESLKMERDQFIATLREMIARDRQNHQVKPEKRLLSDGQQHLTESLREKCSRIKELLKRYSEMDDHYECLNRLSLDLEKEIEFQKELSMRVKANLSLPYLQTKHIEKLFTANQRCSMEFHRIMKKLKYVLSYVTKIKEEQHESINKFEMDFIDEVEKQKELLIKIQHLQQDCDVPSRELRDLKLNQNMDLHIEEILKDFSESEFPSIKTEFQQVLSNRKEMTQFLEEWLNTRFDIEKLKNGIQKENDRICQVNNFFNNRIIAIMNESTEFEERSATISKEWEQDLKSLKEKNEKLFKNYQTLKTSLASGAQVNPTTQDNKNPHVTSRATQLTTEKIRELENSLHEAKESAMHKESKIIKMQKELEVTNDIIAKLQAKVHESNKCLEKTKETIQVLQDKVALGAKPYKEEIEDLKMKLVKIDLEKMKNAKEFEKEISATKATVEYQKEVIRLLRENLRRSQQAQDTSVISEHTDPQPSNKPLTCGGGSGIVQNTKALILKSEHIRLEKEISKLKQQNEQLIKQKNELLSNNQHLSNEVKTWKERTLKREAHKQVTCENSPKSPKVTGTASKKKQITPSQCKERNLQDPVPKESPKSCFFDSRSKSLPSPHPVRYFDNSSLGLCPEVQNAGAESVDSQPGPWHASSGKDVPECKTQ
# Sequence of UniProt Q13111 (Q13111 whole entry, looked up): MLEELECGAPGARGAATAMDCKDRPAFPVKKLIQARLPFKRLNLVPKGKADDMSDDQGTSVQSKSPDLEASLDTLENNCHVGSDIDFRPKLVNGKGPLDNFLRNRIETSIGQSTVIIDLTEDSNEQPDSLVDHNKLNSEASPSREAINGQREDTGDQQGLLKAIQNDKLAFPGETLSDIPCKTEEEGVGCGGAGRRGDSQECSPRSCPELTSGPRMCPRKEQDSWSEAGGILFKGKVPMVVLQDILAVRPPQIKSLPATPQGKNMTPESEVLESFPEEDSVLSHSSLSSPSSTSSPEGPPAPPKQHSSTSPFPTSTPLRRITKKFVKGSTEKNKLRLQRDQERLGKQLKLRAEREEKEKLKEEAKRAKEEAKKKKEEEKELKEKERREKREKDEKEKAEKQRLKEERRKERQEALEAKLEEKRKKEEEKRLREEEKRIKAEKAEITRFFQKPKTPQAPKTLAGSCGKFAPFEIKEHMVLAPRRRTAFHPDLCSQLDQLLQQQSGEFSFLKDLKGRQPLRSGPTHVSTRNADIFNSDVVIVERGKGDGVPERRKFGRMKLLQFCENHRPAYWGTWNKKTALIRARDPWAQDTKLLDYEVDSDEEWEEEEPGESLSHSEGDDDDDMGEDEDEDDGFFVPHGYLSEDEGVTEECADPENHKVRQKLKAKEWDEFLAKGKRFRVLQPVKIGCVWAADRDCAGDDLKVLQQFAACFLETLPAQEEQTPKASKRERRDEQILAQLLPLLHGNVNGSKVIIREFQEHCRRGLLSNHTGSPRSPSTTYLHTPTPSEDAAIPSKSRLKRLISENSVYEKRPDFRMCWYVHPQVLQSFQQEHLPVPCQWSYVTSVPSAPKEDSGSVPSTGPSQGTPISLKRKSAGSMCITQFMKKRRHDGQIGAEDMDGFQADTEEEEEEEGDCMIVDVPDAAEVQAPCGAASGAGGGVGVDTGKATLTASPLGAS
# Sequence of UniProt P35219 (P35219 whole entry, looked up): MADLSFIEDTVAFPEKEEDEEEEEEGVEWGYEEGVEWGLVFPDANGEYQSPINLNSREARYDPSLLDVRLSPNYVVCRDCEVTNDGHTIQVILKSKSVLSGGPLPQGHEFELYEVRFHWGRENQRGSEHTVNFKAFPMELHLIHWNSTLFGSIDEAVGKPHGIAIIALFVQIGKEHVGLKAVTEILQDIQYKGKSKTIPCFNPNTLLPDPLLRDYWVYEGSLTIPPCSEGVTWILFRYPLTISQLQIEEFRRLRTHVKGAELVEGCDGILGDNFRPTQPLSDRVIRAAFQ
# Sequence of UniProt Q9P0B6 (Q9P0B6 whole entry, looked up): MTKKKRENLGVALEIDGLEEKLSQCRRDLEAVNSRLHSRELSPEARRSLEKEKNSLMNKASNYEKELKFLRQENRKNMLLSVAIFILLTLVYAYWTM
Target,log2 fold change [1],log2 fold change [2],log2 fold change [3],log2 fold change [4],log2 fold change (Nexturastat A),log2 fold change (vemurafenib),log2 fold change [5],log2 fold change [6],log2 fold change (givinostat),log2 fold change (barasertib)
CLUH (UniProt O75153),-0.017,-0.08,-0.002,-0.072,-0.022,0.047,-0.03,0.049,0.016,0.033
CLPX (UniProt O76031),0.022,-0.013,-0.008,0.012,0,-0.011,-0.013,-0.002,0.02,-0.013
C19orf53 (UniProt Q9UNZ5),0.056,0.016,-0.065,-0.196,0.184,-0.189,-0.044,0.146,0.021,-0.096
COX5A (UniProt P20674),-0.005,-0.074,0,-0.016,0.072,0.165,-0.114,-0.093,-0.092,0.085
CA8 (UniProt P35219),-0.024,-0.081,0.041,0.006,-0.058,0.004,0.02,-0.002,0.077,0.034
CDAN1 (UniProt Q8IWY9),0.039,0.046,-0.071,-0.022,-0.192,-0.067,0.077,0.022,0.023,0.002
CDC42BPA isoform 6 (UniProt Q5VT25),0.151,-0.079,0.01,-0.015,0.123,0.004,0.141,-0.013,0.051,0.04
CCZ1 (UniProt P86791),-0.005,-0.029,0.014,0.035,0.009,0.024,0.011,-0.029,0.028,-0.011
CD53 (UniProt P19397),-0.062,-0.099,-0.13,-0.095,-0.006,-0.035,-0.182,-0.092,-0.006,-0.102
COX7C (UniProt P15954),-0.057,-0.187,-0.01,0.088,0.027,-0.018,-0.085,0.143,-0.271,0.061
CCDC9 (UniProt Q9Y3X0),-0.042,0.007,0.019,0.055,0.119,-0.007,-0.009,-0.004,-0.069,0.021
CHEK1 (UniProt O14757),-0.023,-0.013,0.05,0.037,-0.048,0.017,0,-0.022,0.029,0.033
CPSF1 (UniProt Q10570),-0.017,0,-0.123,-0.083,0.453 (active),-0.115,0.014,-0.005,0.058,-0.024
CCNT1 (UniProt O60563),-0.033,-0.018,-0.02,0.005,0.218,0.027,0.007,0.023,0.022,0.022
CCNK isoform 4 (UniProt O75909),0,0.032,-0.032,-0.011,0.024,-0.088,0,0.038,0.014,-0.063
CLPP (UniProt Q16740),-0.002,-0.004,-0.003,0.007,0.041,0.015,0.008,0.023,0.003,0.001
CDC123 (UniProt O75794),-0.033,0.006,0.043,0.048,0.013,0.011,0.02,0.038,-0.01,0.028
CCAR1 (UniProt Q8IX12),0.03,-0.046,-0.001,-0.017,0.071,0.007,0.006,-0.045,0.027,-0.04
CELF2 isoform 3 (UniProt O95319),0.075,0.01,0.112,-0.006,-0.025,0.065,0.005,-0.02,-0.008,0.001
CNDP2 (UniProt Q96KP4),0.021,-0.013,0.04,0.043,-0.131,0.016,0.003,-0.052,-0.087,-0.004
C16orf58 (UniProt Q96GQ5),-0.04,0.001,0.021,0.003,-0.049,-0.007,0.005,-0.075,-0.012,-0.011
CERS2 (UniProt Q96G23),-0.02,0.015,0.036,0.019,-0.083,-0.018,0.101,-0.013,-0.038,-0.002
COQ9 (UniProt O75208),0.016,0.045,0.054,0.064,-0.266 (active),0.041,-0.004,-0.006,-0.006,0.046
C9orf64 (UniProt Q5T6V5),0.014,-0.014,0.029,0.001,0.029,-0.032,0.079,-0.036,0.064,0.08
CENPE (UniProt Q02224),-0.018,0.063,0.022,-0.096,–,0.047,-0.108,–,0.285,-0.1
C19orf54 (UniProt Q5BKX5),0.096,-0.053,0.127,-0.104,-0.025,-0.118,0.077,–,0.044,–
CCDC167 (UniProt Q9P0B6),0.064,-0.039,-0.007,-0.042,0.022,–,-0.034,0.022,0.048,-0.003
CHPT1 (UniProt Q8WUD6),0.088,0.055,0.132,–,0.114,–,0.051,0.047,–,–
CHAF1A (UniProt Q13111),0.035,-0.054,0.087,-0.116,0.088,–,0.026,-0.097,0.149,0.107
C6orf120 (UniProt Q7Z4R8),-0.054,0.045,0.018,-0.094,–,-0.035,0.069,–,-0.011,0.017
